Shown is part of a subset that was picked to be rich in the strongest signals.

Holding throughout (experiment): glycan array binding signal (z-score within array); higher = stronger binding
What all share (details): glycan notation: IUPAC condensed, linker removed

In one test the target is Fuc(a1-2)Gal(b1-4)Glc. An outline of the steps:
(§1)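 The binding signal is a Z-score computed within each array and averaged over linkers. Arrays of the same protein sequence at different concentrations or buffers were also averaged together. Data originate from 3228 arrays in the Consortium for Functional Glycomics database, kept only where the protein sequence was available.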

A further test addresses Fuc(a1-2)Gal(b1-4)GlcNAc. Summed up:
as §1

Test [1] has as its target Fuc(a1-2)Gal(b1-4)GlcNAc(b1-3)Gal(b1-4)GlcNAc(b1-3)Gal(b1-4)GlcNAc. Summed up: as §1
Another test concerns the target Fuc(a1-3)GlcNAc. An outline of the steps:
as §1

The target of test [2] is Gal(a1-3)Gal(b1-4)[Fuc(a1-3)]GlcNAc. Summed up: as §1
In test [3] the target is Gal(b1-3)[Neu5Ac(a2-6)]GlcNAc(b1-4)Gal(b1-4)Glc. An outline of the steps:
as §1

The target in the next test is Gal(b1-4)Glc6S. Summed up: as §1
The next test deals with Gal3S(b1-3)GalNAc. An outline of the steps: as §1
The target of another test is Gal4S(b1-4)GlcNAc. An outline of the steps: as §1
The target in another test is Gal6S(b1-4)Glc. Summed up: as §1
The target in another test is GalNAc(a1-3)Gal. Summed up: as §1
Test [4] deals with Neu5Ac(a2-3)Gal(b1-3)[Fuc(a1-4)]GlcNAc. An outline of the steps:
as §1

Test [5] addresses Neu5Ac(a2-3)Gal(b1-4)GlcNAc. An outline of the steps:
as §1

Test [6] concerns the target Neu5Ac(a2-3)Gal(b1-4)[Fuc(a1-3)]GlcNAc(b1-3)Gal(b1-4)[Fuc(a1-3)]GlcNAc(b1-3)Gal(b1-4)[Fuc(a1-3)]GlcNAc. An outline of the steps:
as §1

Test [7] addresses Neu5Ac(a2-8)Neu5Ac(a2-8)Neu5Ac(a2-3)Gal(b1-4)Glc. Summed up:
as §1

Test [8] has as its target Neu5Gc(a2-3)Gal(b1-3)[Fuc(a1-4)]GlcNAc. Summed up:
as §1

Test [9] addresses Neu5Gc(a2-3)Gal(b1-4)GlcNAc. An outline of the steps: as §1
The target of test [10] is Neu5Gc(a2-6)Gal(b1-4)GlcNAc. Summed up: as §1
The target of test [11] is Fuc(a1-2)Gal(b1-4)[Fuc(a1-3)]GalNAc(b1-3)Gal(b1-4)[Fuc(a1-3)]GlcNAc. Summed up:
as §1

For test [12], the target named is Fuc(a1-2)[Gal(a1-3)]Gal(b1-4)GlcNAc. An outline of the steps:
as §1

In test [13] the target is Fuc(a1-2)[GalNAc(a1-3)]Gal(b1-4)GlcNAc. An outline of the steps:
as §1

In test [14] the target is Fuc(a1-3)[Gal(b1-4)]GlcNAc(b1-4)Gal(b1-4)[Fuc(a1-3)]GlcNAc. Summed up: as §1
The target of the next test is Fuc(a1-4)GlcNAc. An outline of the steps: as §1
The target of the next test is Gal(a1-3)Gal(b1-4)GlcNAc. Summed up:
as §1

In the next test the target is Gal3S(b1-4)GlcNAc6S. An outline of the steps:
as §1

The next test deals with Gal3S6S(b1-4)GlcNAc. An outline of the steps: as §1
The next test deals with Gal3S6S(b1-4)GlcNAc6S. Summed up: as §1
The next test addresses Gal4S6S(b1-4)GlcNAc. An outline of the steps: as §1
Test [15] deals with GlcNAc(b1-3)[GlcNAc(b1-4)][GlcNAc(b1-6)]GlcNAc. An outline of the steps: as §1
Test [16] addresses GlcNAc(b1-4)[GlcNAc(b1-6)]GalNAc. An outline of the steps: as §1
Another test addresses Kdn(a2-3)Gal(b1-3)GlcNAc. Summed up: as §1
The target of test [17] is Man(a1-2)Man(a1-2)Man(a1-3)Man. Summed up:
as §1

For the next test, the target named is Man(b1-4)GlcNAc. Summed up: as §1
Test [18] addresses Neu5Ac(a2-3)Gal(b1-3)[Fuc(a1-4)]GlcNAc(b1-3)Gal(b1-4)[Fuc(a1-3)]GlcNAc. An outline of the steps:
as §1

The target of test [19] is Neu5Ac(a2-3)Gal(b1-4)GlcNAc(b1-3)Gal(b1-4)GlcNAc. An outline of the steps: as §1
The target of test [20] is Neu5Ac(a2-6)GalNAc(b1-4)GlcNAc. An outline of the steps:
as §1

The target in another test is Neu5Gc(a2-6)GalNAc. Summed up:
as §1

B1: RegIIIbeta (Mus musculus), P35230 (protein)
chain: MLPPTACSVMSWMLLSCLMLLSQVQGEDSLKNIPSARISCPKGSQAYGSYCYALFQIPQTWFDAELACQKRPGGHLVSVLNSAEASFLSSMVKRTGNSYQYTWIGLHDPTLGAEPNGGGWEWSNNDVMNYFNWERNPSTALDRAFCGSLSRASGFLKWRDMTCEVKLPYVCKFTG
Regarding B1, the “glycan array binding signal (z-score)” value is -0.114 with Fuc(a1-2)Gal(b1-4)Glc; -0.116 in the test with Fuc(a1-2)Gal(b1-4)GlcNAc; 0.15 in test [1]; -0.114 in the test with Fuc(a1-3)GlcNAc; -0.098 in test [2]; -0.105 in [3]. The “glycan array binding signal (z-score)” value with Gal(b1-4)Glc6S was -0.119; in the test with Gal3S(b1-3)GalNAc it was -0.124; with Gal4S(b1-4)GlcNAc, 0.188; in the test with Gal6S(b1-4)Glc, -0.116; with GalNAc(a1-3)Gal, -0.109; in [4], -0.103. Further, the “glycan array binding signal (z-score)” value in test [5] is -0.071; in test [6], 0.086; in test [7], -0.118; in test [8], 0.106; in [9], -0.116; in test [10], -0.122.

B2: HMGB1 (Homo sapiens), P09429 (protein)
chain: MGKGDPKKPRGKMSSYAFFVQTCREEHKKKHPDASVNFSEFSKKCSERWKTMSAKEKGKFEDMAKADKARYEREMKTYIPPKGETKKKFKDPNAPKRPPSAFFLFCSEYRPKIKGEHPGLSIGDVAKKLGEMWNNTAADDKQPYEKKAAKLKEKYEKDIAAYRAKGKPDAAKKGVVKAEKSKKKKEEEEDEEDEEDEEEEEDEEDEDEEEDDDDE
For the molecule B2, the “glycan array binding signal (z-score)” value with Fuc(a1-2)Gal(b1-4)Glc was -0.488; in test [11], -0.246; in test [12] it was -0.3; in test [13], -0.269; in test [14], -0.39; with Fuc(a1-4)GlcNAc, -0.341. Further, the “glycan array binding signal (z-score)” value is -0.418 with Gal(a1-3)Gal(b1-4)GlcNAc; 3.64 with Gal3S(b1-4)GlcNAc6S; 3.32 in the test with Gal3S6S(b1-4)GlcNAc; 4.75 in the test with Gal3S6S(b1-4)GlcNAc6S; 3.25 in the test with Gal4S6S(b1-4)GlcNAc; -0.403 with GalNAc(a1-3)Gal. The “glycan array binding signal (z-score)” value is -0.309 in test [15]; -0.433 in test [16]; -0.363 in the test with Kdn(a2-3)Gal(b1-3)GlcNAc; -0.413 in [17]; 0.327 with Man(b1-4)GlcNAc; 0.178 in test [18]. Further, the “glycan array binding signal (z-score)” value in test [19] was 0.045; in [6] it was -0.332; in test [20], 0.028; in test [10], 0.015; with Neu5Gc(a2-6)GalNAc, -0.195.

Source of the values: the supplement of paper PMC8728848.
